This note sets out measurements from PubChem BioAssay (NCI).

Compounds without any hit were thinned out: in the full panel of roughly 79,000, 15% have a hit. Values without a mark were called inactive. No stated cut-off is given here; in the data, active means growth inhibition above about 70%; inactive means the rest. Where a SMILES comes first, the peptide text is derived from it. [ ]: non-standard residue; d: D form. The star is where a group is joined. Cbz = O=C(OCc1ccccc1)*; Nva = CCC[CH](N)C(=O)O; OBn = c1ccc(CO*)cc1

A short description of one experiment: NCI Yeast Anticancer Drug Screen. Data for the rad50 strain (AID 155).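 Further: 0% = growth of vehicle-only cultures of the same strain.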 The following applies: S. cerevisiae rad50 strain growth inhibition; at 50.0 µM; stronger effect = higher value. In short, it runs like this:
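Compounds were tested on a yeast strain with an engineered DNA damage repair alteration; the reported value is growth inhibition normalised to vehicle treatment.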
On to `CCCC(=O)c1ccc2c(ccc(=O)n2C)c1`, for which the growth inhibition was 12.2%.

As to `O=C(NC(CO)C(=O)N1CCCC1C(=O)OCc1ccccc1)OCc1ccccc1` (stereo not drawn) (Cbz-Ser-Pro-OBn; configuration not given here), the growth inhibition was 8.55%.

Take `CN(C)CC1CCCC/C1=N\OC(=O)c1ccccc1` (stereo not given): the growth inhibition was -6.9%.

In the case of `CC(C)(C)C(C(N)=O)C(C)(C)C`, the growth inhibition was 4.4%.

Consider `CC(=O)/C(N=Nc1ccccc1SCCC#N)=C(\C)O`, for which the growth inhibition is 12.2%.

`N#Cc1cccc(N(C(=O)c2ccccc2)c2ccccc2)n1`: the growth inhibition is 4.35%.

For `Cc1nc(Nc2ccc(Cl)c(Cl)c2)sc1C(=O)/C=C/c1ccc2c(c1)OCO2`, the growth inhibition is 39.5%.

In the case of `CCCCN1C(=O)C(CC(=O)OCC)SC1=S` (stereo not given), the growth inhibition is -8.35%.

Take `NC(C(=O)O)C1CCCC1` (stereo not given): the growth inhibition was 2.8%.

With `CN(C)c1ccc(C=C(C(=O)c2ccccc2)C(=O)c2ccccc2)cc1`, the growth inhibition is 9.45%.

For `COC(=O)CCC(=O)NC1=C(NCc2ccccc2)C(=O)c2ccccc2C1=O`, the growth inhibition is 26.8%.

On to `COC(=O)C1OCOC2C(CO)OCOC12` (stereo not given), for which the growth inhibition is 6.8%.

For `CN(C)c1nc2ccc(Cl)cc2c(=O)[nH]1`, the growth inhibition was 6.25%.

For the molecule `O=C1Nc2cccc3cc(NCC(O)CCCl)cc1c23` (stereo not given), the growth inhibition is 17.4%.

With `O=C1CC23CC(=O)CC2(C1)c1ccccc1C3=O` (stereo not given), the growth inhibition is 11.1%.

For `NC(=S)NNC(=O)c1ccncc1`, the growth inhibition was 13.3%.

Consider `CC[n+]1c([S-])nn(C)c1-c1cnccn1`, for which the growth inhibition is -2.8%.

As to `Cc1ccc(C(=O)N(C(C)C)C(C)C)cc1N=NN(C)C`, the growth inhibition is -10%.

`Cc1ccc(NC(=O)CC2C(=O)Nc3ccccc3S2(=O)=O)c(C)c1` (stereo not given): the growth inhibition is -24.6%.

As to `C=CCNC(=O)NCCCC(NC(C)=O)C(=O)NCc1ccccc1` (stereo not given), the growth inhibition is -20.9%.

Regarding `COC(=O)[C@@H]1CCC(/C(C#N)=C2/CC[C@@H](C(=O)OC)N2)=N1`, the growth inhibition was 8.45%.

Regarding `N=c1c(C(=O)O)cccn1O`, the growth inhibition was 8.1%.

Turning to `O=C1CNS(=O)(=O)N1`, the growth inhibition was -18.9%.

Take `C/C(=N/NC(N)=O)C1=CCCCC1`: the growth inhibition is -7%.

On to `CC1(c2cccs2)C(=O)NC(=O)N1C(=O)CCl` (stereo not given), for which the growth inhibition is 6.8%.

In the case of `O=C1/C(=C\C=C\c2ccccc2)CCC/C1=C/C=C/c1ccccc1`, the growth inhibition is 15.3%.

`O=[N+]([O-])c1ccc(N=N/C(Cc2ccccc2)=N\Nc2ccccc2)cc1`: the growth inhibition was 31.4%.

Consider `O=C(NO)/C(CC(=O)c1ccc(O)cc1)=N\O`, for which the growth inhibition is -8.9%.

Take `CCOC(=O)c1nc2ccccc2nc1NCc1ccc(OC)cc1`: the growth inhibition is -6.5%.

`Cc1ccccc1C(=O)N(C(C)C)C(C)C`: the growth inhibition is 12.8%.

Turning to `CC(C)C(=O)NCc1ccccc1Sc1ccccc1CNC(=O)C(C)C`, the growth inhibition is -13.8%.

Take `CCC(=O)OCCCc1ccccc1`: the growth inhibition was 22.1%.

Take `O=C(COC(=O)C(CC(=O)c1ccccc1)Cc1ccccc1)c1ccc(-c2ccccc2)cc1` (stereo not given): the growth inhibition is 25.7%.

As for `Cc1cc(=O)n2c(cc3cccccc32)n1`, the growth inhibition is 14.6%.

Consider `CCCC(NC(=O)OCc1ccccc1)C(=O)NC(CCSC)C(N)=O` (stereo not given) (Cbz-[Nva]-Met-NH2; configuration not given here), for which the growth inhibition was 28.2%.

`O=C1NN(c2ccccc2)CCO1`: the growth inhibition is -2.45%.

Regarding `C[Si](C)(/C(=C/COCc1ccccc1)CCOC1CCCCO1)c1ccccc1` (stereo not given), the growth inhibition is -5.4%.

With `C=CC1CC1(Cl)Cl` (stereo not given), the growth inhibition was -10.9%.

For the molecule `CC/C(CCC(=O)OC)=N/Nc1ccc([N+](=O)[O-])cc1[N+](=O)[O-]`, the growth inhibition was 4.05%.

Consider `CCC1CCCCC1O` (stereo not given), for which the growth inhibition was 1.6%.

The nature of the next experiment: NCI Yeast Anticancer Drug Screen. Data for the mec2-1 strain (AID 157). The following applies: S. cerevisiae mec2-1 strain, at 50.0 µM, stronger effect = higher value. The gist of the method:
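Test agents were screened against the mec2-1 yeast strain, with defined DNA repair or cell cycle alteration. Growth was scored as inhibition against vehicle-only controls.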
Consider `CCCC(=O)c1ccc2c(ccc(=O)n2C)c1`, for which the growth inhibition is -8.75%.

As to `O=C(NC(CO)C(=O)N1CCCC1C(=O)OCc1ccccc1)OCc1ccccc1` (stereo not drawn) (Cbz-Ser-Pro-OBn; configuration not given here), the growth inhibition was 7%.

Regarding `CN(C)CC1CCCC/C1=N\OC(=O)c1ccccc1` (stereo not given), the growth inhibition is -13.8%.

`CC(C)(C)C(C(N)=O)C(C)(C)C`: the growth inhibition is 2.6%.

For the molecule `CC(=O)/C(N=Nc1ccccc1SCCC#N)=C(\C)O`, the growth inhibition was -2.55%.

Take `N#Cc1cccc(N(C(=O)c2ccccc2)c2ccccc2)n1`: the growth inhibition is 7.9%.

As to `Cc1nc(Nc2ccc(Cl)c(Cl)c2)sc1C(=O)/C=C/c1ccc2c(c1)OCO2`, the growth inhibition was 23.1%.

In the case of `CCCCN1C(=O)C(CC(=O)OCC)SC1=S` (stereo not given), the growth inhibition was -28.7%.

Consider `NC(C(=O)O)C1CCCC1` (stereo not given), for which the growth inhibition was -5.1%.

In the case of `CN(C)c1ccc(C=C(C(=O)c2ccccc2)C(=O)c2ccccc2)cc1`, the growth inhibition is 1.9%.

`COC(=O)CCC(=O)NC1=C(NCc2ccccc2)C(=O)c2ccccc2C1=O`: the growth inhibition is 12.8%.

`COC(=O)C1OCOC2C(CO)OCOC12` (stereo not given): the growth inhibition was 23.1%.

As for `CN(C)c1nc2ccc(Cl)cc2c(=O)[nH]1`, the growth inhibition is 4.55%.

Take `O=C1Nc2cccc3cc(NCC(O)CCCl)cc1c23` (stereo not given): the growth inhibition was 3.1%.

As for `O=C1CC23CC(=O)CC2(C1)c1ccccc1C3=O` (stereo not given), the growth inhibition is -11.8%.

In the case of `NC(=S)NNC(=O)c1ccncc1`, the growth inhibition is -3.1%.

In the case of `CC[n+]1c([S-])nn(C)c1-c1cnccn1`, the growth inhibition is -4.9%.

On to `Cc1ccc(C(=O)N(C(C)C)C(C)C)cc1N=NN(C)C`, for which the growth inhibition is -30.6%.

As for `Cc1ccc(NC(=O)CC2C(=O)Nc3ccccc3S2(=O)=O)c(C)c1` (stereo not given), the growth inhibition is -24.8%.

With `C=CCNC(=O)NCCCC(NC(C)=O)C(=O)NCc1ccccc1` (stereo not given), the growth inhibition is -21.3%.

In the case of `COC(=O)[C@@H]1CCC(/C(C#N)=C2/CC[C@@H](C(=O)OC)N2)=N1`, the growth inhibition is 12.6%.

For the molecule `N=c1c(C(=O)O)cccn1O`, the growth inhibition was -5.1%.

Turning to `O=C1CNS(=O)(=O)N1`, the growth inhibition was 8.45%.

Turning to `C/C(=N/NC(N)=O)C1=CCCCC1`, the growth inhibition was 7.3%.

As to `CC1(c2cccs2)C(=O)NC(=O)N1C(=O)CCl` (stereo not given), the growth inhibition was 4.55%.

Consider `O=C1/C(=C\C=C\c2ccccc2)CCC/C1=C/C=C/c1ccccc1`, for which the growth inhibition was 5.05%.

On to `O=[N+]([O-])c1ccc(N=N/C(Cc2ccccc2)=N\Nc2ccccc2)cc1`, for which the growth inhibition was 12.9%.

In the case of `O=C(NO)/C(CC(=O)c1ccc(O)cc1)=N\O`, the growth inhibition was -10.4%.

As to `CCOC(=O)c1nc2ccccc2nc1NCc1ccc(OC)cc1`, the growth inhibition is -6.45%.

As to `Cc1ccccc1C(=O)N(C(C)C)C(C)C`, the growth inhibition is -6.45%.

For the molecule `CC(C)C(=O)NCc1ccccc1Sc1ccccc1CNC(=O)C(C)C`, the growth inhibition is 6.1%.

On to `CCC(=O)OCCCc1ccccc1`, for which the growth inhibition was 8.25%.

Regarding `O=C(COC(=O)C(CC(=O)c1ccccc1)Cc1ccccc1)c1ccc(-c2ccccc2)cc1` (stereo not given), the growth inhibition is 25.3%.

In the case of `Cc1cc(=O)n2c(cc3cccccc32)n1`, the growth inhibition was -1.3%.

With `CCCC(NC(=O)OCc1ccccc1)C(=O)NC(CCSC)C(N)=O` (stereo not given) (Cbz-[Nva]-Met-NH2; configuration not given here), the growth inhibition was -5.35%.

Regarding `O=C1NN(c2ccccc2)CCO1`, the growth inhibition is -3.2%.

Consider `C[Si](C)(/C(=C/COCc1ccccc1)CCOC1CCCCO1)c1ccccc1` (stereo not given), for which the growth inhibition is -6.95%.

Consider `C=CC1CC1(Cl)Cl` (stereo not given), for which the growth inhibition is 12.8%.

With `CC/C(CCC(=O)OC)=N/Nc1ccc([N+](=O)[O-])cc1[N+](=O)[O-]`, the growth inhibition was 7.25%.

In the case of `CCC1CCCCC1O` (stereo not given), the growth inhibition was -7%.
